Test [1] can be described thus: NCI Yeast Anticancer Drug Screen. Data for the rad50 strain (AID 155).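 Note: 0% = growth of vehicle-only cultures of the same strain.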 The note with it: S. cerevisiae rad50 strain growth inhibition, hits give high values. Put shortly: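 A DNA repair-deficient yeast mutant serves as the test organism; compound-induced growth inhibition is calculated against vehicle-treated cells.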
A short description of test [2]: NCI Yeast Anticancer Drug Screen. Data for the mec2-1 strain (AID 157). The following applies: S. cerevisiae mec2-1 strain, hits give high values. Put shortly: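 Readout is yeast growth inhibition, normalised to vehicle-treated controls, in the mec2-1 strain exposed to compound.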
Test [3] is described as follows: NCI Yeast Anticancer Drug Screen. Data for the sgs1 mgt1 strain (AID 161).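 Note: 0% = growth of cultures given vehicle only.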 The following applies: S. cerevisiae sgs1 mgt1 strain, hits give high values. Put shortly: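 Compounds are added to genetically altered yeast, and growth is compared with cultures given vehicle alone to give percent inhibition.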
Test [4] in a line: NCI Yeast Anticancer Drug Screen. Data for the cln2 rad14 strain (AID 165).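 Note: 0% = growth equal to vehicle treated cultures.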 The following applies: S. cerevisiae cln2 rad14 strain, hits give high values. The method in brief:
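Relative to vehicle controls, growth inhibition of compound-treated cln2 rad14 yeast was recorded.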

Test [5] can be described thus: NCI Yeast Anticancer Drug Screen. Data for the bub3 strain (AID 167). The note with it: S. cerevisiae bub3 mutant strain, hits give high values. The method in brief:
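Inhibition values come from growth of compound-treated mutant yeast normalised to vehicle-treated controls.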

A short description of test [6]: NCI Yeast Anticancer Drug Screen. Data for the mlh1 rad18 strain (AID 175). The following applies: S. cerevisiae mlh1 rad18 strain growth inhibition, hits give high values. Put shortly: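 Test agents were incubated with a yeast strain of defined genotype (DNA damage repair defect). Inhibition of growth was derived by comparison with vehicle-exposed cultures.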
Where [7] appears, read: at 5.0 µM (retest, dose inferred, filed as 0.5).
The mark [8] stands for this setting: at 50.0 µM (retest, dose inferred, filed as 5.0).

The source of these data is PubChem BioAssay (NCI).

The panel holds about 79,000 compounds, 15% with a hit somewhere; the sample as a whole holds those more often. A number with no mark means an inactive call. Active and inactive are the calls of the source. Cut-off read from the data, not from the text of the source: active = growth inhibition above about 70%; inactive = the rest.

Regarding `c1ccc2c(c1)Nc1ccc3ccccc3c1S2`, the growth inhibition in test [1] (setting [7]) is 3%; in test [1] (setting [8]), -1%; in test [1] (at 50.0 µM), 47.8%; in test [2] (setting [7]), -50%; in test [2] (setting [8]) it was 3%; in test [2] (at 50.0 µM) it was 15.2%. The growth inhibition in test [3] (setting [7]) is -1%; in test [3] (setting [8]) it was 13%; in test [3] (at 50.0 µM), 41.5%; in test [4] (setting [7]) it was 4%; in test [4] (setting [8]), -12%; in test [4] (at 50.0 µM), -39.9%. The growth inhibition in test [5] (setting [7]) was 30%; in test [5] (setting [8]), 3%; in test [5] (at 50.0 µM), 48.6%; in test [6] (setting [7]), 3%; in test [6] (setting [8]), 13%; in test [6] (at 50.0 µM), 66.5%.
On to `CCOC(=O)c1ccc(O)c(C=O)c1`, for which the growth inhibition is -103% in test [1] (setting [7]); 90% (active) in test [1] (setting [8]); 99.2% (active) in test [1] (at 50.0 µM); -29% in test [2] (setting [7]); 98% (active) in test [2] (setting [8]); 99.6% (active) in test [2] (at 50.0 µM). Further, the growth inhibition in test [3] (setting [7]) is -35%; in test [3] (setting [8]), 98% (active); in test [3] (at 50.0 µM), 99.3% (active); in test [4] (setting [7]), -28%; in test [4] (setting [8]), 98% (active); in test [4] (at 50.0 µM) it was 99% (active). Moreover, the growth inhibition in test [5] (setting [7]) was -49%; in test [5] (setting [8]), 98% (active); in test [5] (at 50.0 µM) it was 98.6% (active); in test [6] (setting [7]), -83%; in test [6] (setting [8]), 98% (active); in test [6] (at 50.0 µM) it was 99.5% (active).
With `CCCCCCCCC(=O)Cl`, the growth inhibition in test [1] (setting [7]) was 11%; in test [1] (setting [8]) it was 82% (active); in test [1] (at 50.0 µM) it was 74.4% (active); in test [2] (setting [7]), 9%; in test [2] (setting [8]), 61%; in test [2] (at 50.0 µM), 47.9%. Besides, the growth inhibition in test [3] (setting [7]) is 10%; in test [3] (setting [8]), 64%; in test [3] (at 50.0 µM), 77.5% (active); in test [4] (setting [7]) it was 6%; in test [4] (setting [8]), 38%; in test [4] (at 50.0 µM) it was 27.1%. Also, the growth inhibition in test [5] (setting [7]) is 0%; in test [5] (setting [8]), 77% (active); in test [5] (at 50.0 µM) it was 69.3%; in test [6] (setting [7]), 6%; in test [6] (setting [8]), 69%; in test [6] (at 50.0 µM), 88.3% (active).
`CC(C)(C)OC(=O)C(N(Cc1ccccc1)Cc1ccccc1)N(Cc1ccccc1)Cc1ccccc1`: the growth inhibition in test [1] (setting [7]) was 0%; in test [1] (setting [8]), 14%; in test [1] (at 50.0 µM), 12.1%; in test [2] (setting [7]), 2%; in test [2] (setting [8]) it was 9%; in test [2] (at 50.0 µM), 20.6%. Besides, the growth inhibition was 2% in test [3] (setting [7]); 17% in test [3] (setting [8]); 24.4% in test [3] (at 50.0 µM); 3% in test [4] (setting [7]); 10% in test [4] (setting [8]); -2.05% in test [4] (at 50.0 µM). Also, the growth inhibition in test [5] (setting [7]) was 0%; in test [5] (setting [8]) it was 11%; in test [5] (at 50.0 µM) it was 4.75%; in test [6] (setting [7]), 3%; in test [6] (setting [8]), 22%; in test [6] (at 50.0 µM), 30.3%.
Consider `CCCCCCCCCCCCCCCC(=O)NCCN(C)C`, for which the growth inhibition in test [1] (setting [7]) was -2%; in test [1] (setting [8]), 98% (active); in test [1] (at 50.0 µM), 98.7% (active); in test [2] (setting [7]), -2%; in test [2] (setting [8]) it was 99% (active); in test [2] (at 50.0 µM), 97% (active). Also, the growth inhibition in test [3] (setting [7]) is 23%; in test [3] (setting [8]), 98% (active); in test [3] (at 50.0 µM), 56.8%; in test [4] (setting [7]), -3%; in test [4] (setting [8]) it was 99% (active); in test [4] (at 50.0 µM), 88.8% (active). Further, the growth inhibition in test [5] (setting [7]) is -5%; in test [5] (setting [8]) it was 99% (active); in test [5] (at 50.0 µM), 97% (active); in test [6] (setting [7]) it was 1%; in test [6] (setting [8]), 98% (active); in test [6] (at 50.0 µM) it was 98.8% (active).
As for `S=C(SSSSC(=S)N1CCCCC1)N1CCCCC1`, the growth inhibition is 45% in test [1] (setting [7]); 92% (active) in test [1] (setting [8]); 66.8% in test [1] (at 50.0 µM); 39% in test [2] (setting [7]); 95% (active) in test [2] (setting [8]); 19.9% in test [2] (at 50.0 µM). Besides, the growth inhibition in test [3] (setting [7]) was 39%; in test [3] (setting [8]) it was 96% (active); in test [3] (at 50.0 µM) it was 43.1%; in test [4] (setting [7]), 39%; in test [4] (setting [8]) it was 94% (active); in test [4] (at 50.0 µM) it was 9.35%. The growth inhibition in test [5] (setting [7]) was 40%; in test [5] (setting [8]), 95% (active); in test [5] (at 50.0 µM), 73.5% (active); in test [6] (setting [7]), 57%; in test [6] (setting [8]), 93% (active); in test [6] (at 50.0 µM), 81% (active).
As to `CC(C)NC(=O)OCc1c(CO)c2c(n1C)-c1ccccc1CC2`, the growth inhibition was -5% in test [1] (setting [7]); 96% (active) in test [1] (setting [8]); 95.9% (active) in test [1] (at 50.0 µM); -4% in test [2] (setting [7]); 96% (active) in test [2] (setting [8]); 98% (active) in test [2] (at 50.0 µM). In addition, the growth inhibition is 50% in test [3] (setting [7]); 96% (active) in test [3] (setting [8]); 97.8% (active) in test [3] (at 50.0 µM); -10% in test [4] (setting [7]); 95% (active) in test [4] (setting [8]); 96.8% (active) in test [4] (at 50.0 µM). Moreover, the growth inhibition was -3% in test [5] (setting [7]); 96% (active) in test [5] (setting [8]); 98.3% (active) in test [5] (at 50.0 µM); 11% in test [6] (setting [7]); 96% (active) in test [6] (setting [8]); 95.5% (active) in test [6] (at 50.0 µM).
For the molecule `COC(=O)CCCCCOS(=O)(=O)c1ccc(C)cc1`, the growth inhibition in test [1] (setting [7]) was 1%; in test [1] (setting [8]), -5%; in test [1] (at 50.0 µM) it was 26.9%; in test [2] (setting [7]) it was -3%; in test [2] (setting [8]) it was -5%; in test [2] (at 50.0 µM), 16.2%. The growth inhibition is -4% in test [3] (setting [7]); -3% in test [3] (setting [8]); 21.9% in test [3] (at 50.0 µM); -3% in test [4] (setting [7]); -14% in test [4] (setting [8]); 84.2% (active) in test [4] (at 50.0 µM). For the same molecule, the growth inhibition was -1% in test [5] (setting [7]); -5% in test [5] (setting [8]); 1.05% in test [5] (at 50.0 µM); -5% in test [6] (setting [7]); -8% in test [6] (setting [8]); 0.7% in test [6] (at 50.0 µM).
Turning to `C=CCOc1cc(NC(=S)c2sccc2C)ccc1Cl`, the growth inhibition in test [1] (setting [7]) is 3%; in test [1] (setting [8]), 88% (active); in test [1] (at 50.0 µM), 81.5% (active); in test [2] (setting [7]), -5%; in test [2] (setting [8]), 89% (active); in test [2] (at 50.0 µM), 87.2% (active). Besides, the growth inhibition was -9% in test [3] (setting [7]); 88% (active) in test [3] (setting [8]); 85% (active) in test [3] (at 50.0 µM); 2% in test [4] (setting [7]); 89% (active) in test [4] (setting [8]); 80.2% (active) in test [4] (at 50.0 µM). In addition, the growth inhibition in test [5] (setting [7]) is 28%; in test [5] (setting [8]) it was 94% (active); in test [5] (at 50.0 µM), 81.3% (active); in test [6] (setting [7]) it was 3%; in test [6] (setting [8]), 91% (active); in test [6] (at 50.0 µM) it was 81.9% (active).
`CCOC(=O)C(=Cc1ccc(C(=O)OC)cc1)C(=O)OCC`: the growth inhibition in test [1] (setting [7]) is 10%; in test [1] (setting [8]), 58%; in test [1] (at 50.0 µM) it was 82.2% (active); in test [2] (setting [7]), 11%; in test [2] (setting [8]), 86% (active); in test [2] (at 50.0 µM), 75.2% (active). Moreover, the growth inhibition in test [3] (setting [7]) was -2%; in test [3] (setting [8]) it was 63%; in test [3] (at 50.0 µM), 75.3% (active); in test [4] (setting [7]), 38%; in test [4] (setting [8]), 80% (active); in test [4] (at 50.0 µM), 69.5%. Besides, the growth inhibition is 12% in test [5] (setting [7]); 93% (active) in test [5] (setting [8]); 77.2% (active) in test [5] (at 50.0 µM); 14% in test [6] (setting [7]); 88% (active) in test [6] (setting [8]); 62.8% in test [6] (at 50.0 µM).
